Targets with the largest changes are over-represented here; the source holds about 21,000 in all.
Compound: CC1Cc2ccccc2N1C(=O)C1CCCN(C1)C(=O)CCl (mixture of isomers) [TRIM25 ligand 11 (diastereomer mixture)]
Assay: probe-labelled cysteine peptide fold change vs DMSO (competition) (log2 fold change); higher = less target engagement (more negative = stronger competition)
Conditions: THP-1, incubation time: 4 h
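Further: competitive chemoproteomic profiling in live THP-1 cells with an iodoacetamide desthiobiotin (IA-DTB) probe, comparing probe-labelled peptide intensities in compound-treated cells against DMSO-treated controls.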

UniProt Q8N1W2, sequence (Q8N1W2 whole entry): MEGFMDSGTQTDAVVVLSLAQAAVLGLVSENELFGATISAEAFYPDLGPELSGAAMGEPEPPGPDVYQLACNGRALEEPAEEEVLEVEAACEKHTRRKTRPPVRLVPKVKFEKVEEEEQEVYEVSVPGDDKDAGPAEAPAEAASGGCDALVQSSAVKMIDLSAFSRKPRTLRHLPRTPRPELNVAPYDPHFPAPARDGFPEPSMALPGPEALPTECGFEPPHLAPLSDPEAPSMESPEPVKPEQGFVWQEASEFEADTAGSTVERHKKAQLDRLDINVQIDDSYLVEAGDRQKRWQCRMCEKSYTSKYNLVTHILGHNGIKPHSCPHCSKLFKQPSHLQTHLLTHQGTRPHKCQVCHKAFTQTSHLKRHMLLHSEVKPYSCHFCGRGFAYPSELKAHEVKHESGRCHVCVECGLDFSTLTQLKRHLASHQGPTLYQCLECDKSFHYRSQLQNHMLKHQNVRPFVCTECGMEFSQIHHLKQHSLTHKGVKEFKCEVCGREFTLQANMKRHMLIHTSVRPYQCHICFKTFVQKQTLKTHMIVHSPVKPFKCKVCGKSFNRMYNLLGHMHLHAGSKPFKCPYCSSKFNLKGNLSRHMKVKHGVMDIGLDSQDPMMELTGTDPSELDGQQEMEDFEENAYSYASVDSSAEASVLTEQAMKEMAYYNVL
UniProt O43670, sequence (O43670 whole entry, looked up): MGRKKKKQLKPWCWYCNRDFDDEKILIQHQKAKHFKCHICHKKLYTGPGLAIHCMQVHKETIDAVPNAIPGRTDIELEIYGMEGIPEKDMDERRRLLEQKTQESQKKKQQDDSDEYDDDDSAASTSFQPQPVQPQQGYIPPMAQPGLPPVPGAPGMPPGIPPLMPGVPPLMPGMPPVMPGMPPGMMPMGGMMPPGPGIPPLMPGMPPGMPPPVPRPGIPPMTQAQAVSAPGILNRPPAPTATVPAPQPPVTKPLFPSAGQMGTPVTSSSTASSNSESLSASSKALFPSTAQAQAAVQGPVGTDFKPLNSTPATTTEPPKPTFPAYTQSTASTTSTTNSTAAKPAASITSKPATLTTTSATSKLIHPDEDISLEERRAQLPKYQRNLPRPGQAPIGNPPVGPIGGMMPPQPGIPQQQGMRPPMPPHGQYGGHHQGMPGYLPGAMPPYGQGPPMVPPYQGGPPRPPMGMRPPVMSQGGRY
UniProt O95365, sequence (O95365 whole entry, looked up): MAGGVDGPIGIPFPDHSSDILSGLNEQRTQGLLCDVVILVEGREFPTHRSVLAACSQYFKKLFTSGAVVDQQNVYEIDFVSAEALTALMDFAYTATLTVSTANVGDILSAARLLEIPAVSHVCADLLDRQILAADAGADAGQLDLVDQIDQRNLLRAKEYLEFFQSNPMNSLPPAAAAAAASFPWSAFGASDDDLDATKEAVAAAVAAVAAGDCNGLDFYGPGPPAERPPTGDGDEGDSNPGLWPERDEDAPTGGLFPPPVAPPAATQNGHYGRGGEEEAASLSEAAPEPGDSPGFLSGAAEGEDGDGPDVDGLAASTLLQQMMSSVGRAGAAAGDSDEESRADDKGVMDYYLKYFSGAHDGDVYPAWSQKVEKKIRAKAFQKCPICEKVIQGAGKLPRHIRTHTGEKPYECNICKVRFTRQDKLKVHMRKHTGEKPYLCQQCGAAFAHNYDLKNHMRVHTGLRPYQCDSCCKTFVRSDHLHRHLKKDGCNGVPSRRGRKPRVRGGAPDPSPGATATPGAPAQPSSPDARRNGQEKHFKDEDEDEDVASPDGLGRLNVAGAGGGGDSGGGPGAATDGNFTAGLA
UniProt O43264, sequence (O43264 whole entry, looked up): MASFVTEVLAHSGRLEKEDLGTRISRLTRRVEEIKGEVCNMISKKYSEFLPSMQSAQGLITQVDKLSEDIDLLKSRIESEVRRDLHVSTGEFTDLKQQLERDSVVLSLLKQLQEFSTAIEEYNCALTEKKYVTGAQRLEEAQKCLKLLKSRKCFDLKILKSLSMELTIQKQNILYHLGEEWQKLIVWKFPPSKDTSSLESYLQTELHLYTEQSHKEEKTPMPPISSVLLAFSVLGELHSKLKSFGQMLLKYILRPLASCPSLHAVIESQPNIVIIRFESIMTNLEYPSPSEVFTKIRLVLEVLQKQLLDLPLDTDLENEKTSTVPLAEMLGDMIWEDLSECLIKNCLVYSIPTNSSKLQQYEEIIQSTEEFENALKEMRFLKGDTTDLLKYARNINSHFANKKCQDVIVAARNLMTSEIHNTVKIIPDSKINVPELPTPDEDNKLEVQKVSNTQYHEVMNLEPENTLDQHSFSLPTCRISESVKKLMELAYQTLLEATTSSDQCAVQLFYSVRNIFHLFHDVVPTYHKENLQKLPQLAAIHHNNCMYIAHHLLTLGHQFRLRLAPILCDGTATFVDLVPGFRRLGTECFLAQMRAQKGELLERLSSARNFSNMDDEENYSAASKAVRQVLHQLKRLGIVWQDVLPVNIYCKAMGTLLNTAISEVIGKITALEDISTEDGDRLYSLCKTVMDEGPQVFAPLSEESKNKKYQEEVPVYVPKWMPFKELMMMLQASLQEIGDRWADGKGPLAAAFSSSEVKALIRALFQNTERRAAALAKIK
UniProt Q04917, sequence (Q04917 whole entry, looked up): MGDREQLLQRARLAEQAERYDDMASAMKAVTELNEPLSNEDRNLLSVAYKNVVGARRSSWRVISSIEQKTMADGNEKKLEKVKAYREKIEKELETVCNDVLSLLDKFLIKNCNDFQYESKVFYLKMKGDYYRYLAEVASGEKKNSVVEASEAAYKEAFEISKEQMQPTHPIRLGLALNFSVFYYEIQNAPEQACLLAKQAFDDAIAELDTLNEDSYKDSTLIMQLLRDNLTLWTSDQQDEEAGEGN
UniProt Q5VV52, sequence (Q5VV52 whole entry, looked up): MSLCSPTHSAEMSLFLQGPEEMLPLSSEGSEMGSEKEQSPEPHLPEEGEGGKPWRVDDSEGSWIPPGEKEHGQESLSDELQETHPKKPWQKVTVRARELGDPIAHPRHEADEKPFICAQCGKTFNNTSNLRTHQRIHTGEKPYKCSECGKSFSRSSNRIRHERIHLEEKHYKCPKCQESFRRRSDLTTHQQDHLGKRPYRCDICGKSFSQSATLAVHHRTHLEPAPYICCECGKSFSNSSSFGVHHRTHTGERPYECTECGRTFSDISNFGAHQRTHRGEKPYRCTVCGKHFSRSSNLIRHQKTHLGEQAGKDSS
UniProt Q9ULU4, sequence (Q9ULU4 whole entry, looked up): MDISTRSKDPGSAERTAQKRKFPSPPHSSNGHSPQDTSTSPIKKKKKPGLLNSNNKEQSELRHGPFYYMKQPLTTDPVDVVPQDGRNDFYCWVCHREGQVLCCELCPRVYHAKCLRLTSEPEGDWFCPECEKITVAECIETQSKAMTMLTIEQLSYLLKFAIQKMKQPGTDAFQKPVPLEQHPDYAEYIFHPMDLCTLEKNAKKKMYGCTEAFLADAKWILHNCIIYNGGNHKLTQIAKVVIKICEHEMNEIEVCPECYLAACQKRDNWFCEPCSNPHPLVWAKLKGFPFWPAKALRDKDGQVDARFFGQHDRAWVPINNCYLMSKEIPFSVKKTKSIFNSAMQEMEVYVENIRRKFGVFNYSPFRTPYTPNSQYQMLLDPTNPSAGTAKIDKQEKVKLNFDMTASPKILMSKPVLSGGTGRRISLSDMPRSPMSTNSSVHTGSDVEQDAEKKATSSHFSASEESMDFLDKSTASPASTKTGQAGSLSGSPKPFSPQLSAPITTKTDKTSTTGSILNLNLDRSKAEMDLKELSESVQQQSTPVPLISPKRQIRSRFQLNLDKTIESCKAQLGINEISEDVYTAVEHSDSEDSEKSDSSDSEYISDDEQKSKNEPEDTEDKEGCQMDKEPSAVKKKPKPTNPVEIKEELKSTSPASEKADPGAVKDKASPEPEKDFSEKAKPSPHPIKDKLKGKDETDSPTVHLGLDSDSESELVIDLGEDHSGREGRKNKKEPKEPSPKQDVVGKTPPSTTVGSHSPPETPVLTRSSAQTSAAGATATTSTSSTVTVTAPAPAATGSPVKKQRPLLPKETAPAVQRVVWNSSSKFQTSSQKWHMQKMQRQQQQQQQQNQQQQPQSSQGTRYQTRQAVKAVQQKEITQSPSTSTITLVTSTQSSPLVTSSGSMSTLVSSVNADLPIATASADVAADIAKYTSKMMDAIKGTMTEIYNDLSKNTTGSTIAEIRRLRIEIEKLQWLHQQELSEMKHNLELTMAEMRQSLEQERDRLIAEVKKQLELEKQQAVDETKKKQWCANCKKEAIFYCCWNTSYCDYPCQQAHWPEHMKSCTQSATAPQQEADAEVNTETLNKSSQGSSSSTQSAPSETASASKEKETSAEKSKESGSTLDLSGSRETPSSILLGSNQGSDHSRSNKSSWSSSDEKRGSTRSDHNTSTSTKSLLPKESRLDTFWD
UniProt P07947, sequence (P07947 whole entry, looked up): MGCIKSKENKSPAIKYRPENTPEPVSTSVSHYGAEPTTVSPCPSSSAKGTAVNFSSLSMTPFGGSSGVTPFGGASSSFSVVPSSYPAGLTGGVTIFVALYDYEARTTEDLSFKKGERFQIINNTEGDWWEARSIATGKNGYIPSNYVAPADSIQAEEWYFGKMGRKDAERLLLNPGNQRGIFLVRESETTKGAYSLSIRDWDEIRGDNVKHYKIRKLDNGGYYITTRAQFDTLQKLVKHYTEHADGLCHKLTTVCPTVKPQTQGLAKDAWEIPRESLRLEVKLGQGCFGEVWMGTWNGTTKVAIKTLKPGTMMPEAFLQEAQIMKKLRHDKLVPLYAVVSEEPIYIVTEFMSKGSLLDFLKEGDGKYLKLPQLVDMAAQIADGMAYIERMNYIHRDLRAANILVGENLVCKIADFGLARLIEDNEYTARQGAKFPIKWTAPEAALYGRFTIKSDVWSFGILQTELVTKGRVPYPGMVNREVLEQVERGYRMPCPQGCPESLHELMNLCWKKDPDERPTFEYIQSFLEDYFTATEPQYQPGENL

| Target | probe-labelled cysteine peptide fold change (10 µM) | probe-labelled cysteine peptide fold change (50 µM) |
| --- | --- | --- |
| ZNF207_O43670_54_KLYTGPGLAIHCMQVHK (UniProt O43670) | -0.6 | -0.388 |
| ZNF691_Q5VV52_230_THLEPAPYICCECGK (UniProt Q5VV52) | -0.272 | -0.8 |
| YWHAH_Q04917_97_ELETVCNDVLSLLDK (UniProt Q04917) | -0.1 | -0.178 |
| ZNF710_Q8N1W2_91_ALEEPAEEEVLEVEAACEK (UniProt Q8N1W2) | 0.158 | -0.171 |
| ZBTB7A_O95365_34_TQGLLCDVVILVEGR (UniProt O95365) | 0.149 | -0.0545 |
| ZMYND8_Q9ULU4_106_EGQVLCCELCPR (UniProt Q9ULU4) | 0.247 | 0.0715 |
| XRN2_Q9H0D6_296_HDELADSLPCAEGEFIFLR (UniProt Q9H0D6) | 0.409 | -0.0107 |
| YES1_P07947_255_LTTVCPTVKPQTQGLAK (UniProt P07947) | -0.0129 | -0.34 |
| ZW10_O43264_588_LGTECFLAQMR (UniProt O43264) | 0.647 | 0.508 |
| XRN2_Q9H0D6_296_GKHDELADSLPCAEGEFIFLR (UniProt Q9H0D6) | 0.0997 | -0.0177 |

From the supplement of paper PMC12067093, “Discovery and optimisation of a covalent ligand for TRIM25 and its application to targeted protein ubiquitination” (Chemical Science, 2025)
